Measurements taken from the supplement of paper PMC11732987, “Enantioselective OTUD7B fragment discovery through chemoproteomics screening and high-throughput optimisation” (Communications Chemistry, 2025).
Values without a mark were called inactive.

Columns and labels:
Assay in all cases: log2 ratio of Biotin-Ahx-Ub-VS probe labelling (fragment/DMSO); higher = less target engagement (more negative = stronger competition), active = hit call of the paper (q ≤ 0.05, log2 ratio ≤ -1)
Conditions in all cases: compound concentration: 200 uM; treatment time: 3 h
ALG13 = target: T1, ALG13 (UniProt Q9NP73)
T1 sequence (whole entry): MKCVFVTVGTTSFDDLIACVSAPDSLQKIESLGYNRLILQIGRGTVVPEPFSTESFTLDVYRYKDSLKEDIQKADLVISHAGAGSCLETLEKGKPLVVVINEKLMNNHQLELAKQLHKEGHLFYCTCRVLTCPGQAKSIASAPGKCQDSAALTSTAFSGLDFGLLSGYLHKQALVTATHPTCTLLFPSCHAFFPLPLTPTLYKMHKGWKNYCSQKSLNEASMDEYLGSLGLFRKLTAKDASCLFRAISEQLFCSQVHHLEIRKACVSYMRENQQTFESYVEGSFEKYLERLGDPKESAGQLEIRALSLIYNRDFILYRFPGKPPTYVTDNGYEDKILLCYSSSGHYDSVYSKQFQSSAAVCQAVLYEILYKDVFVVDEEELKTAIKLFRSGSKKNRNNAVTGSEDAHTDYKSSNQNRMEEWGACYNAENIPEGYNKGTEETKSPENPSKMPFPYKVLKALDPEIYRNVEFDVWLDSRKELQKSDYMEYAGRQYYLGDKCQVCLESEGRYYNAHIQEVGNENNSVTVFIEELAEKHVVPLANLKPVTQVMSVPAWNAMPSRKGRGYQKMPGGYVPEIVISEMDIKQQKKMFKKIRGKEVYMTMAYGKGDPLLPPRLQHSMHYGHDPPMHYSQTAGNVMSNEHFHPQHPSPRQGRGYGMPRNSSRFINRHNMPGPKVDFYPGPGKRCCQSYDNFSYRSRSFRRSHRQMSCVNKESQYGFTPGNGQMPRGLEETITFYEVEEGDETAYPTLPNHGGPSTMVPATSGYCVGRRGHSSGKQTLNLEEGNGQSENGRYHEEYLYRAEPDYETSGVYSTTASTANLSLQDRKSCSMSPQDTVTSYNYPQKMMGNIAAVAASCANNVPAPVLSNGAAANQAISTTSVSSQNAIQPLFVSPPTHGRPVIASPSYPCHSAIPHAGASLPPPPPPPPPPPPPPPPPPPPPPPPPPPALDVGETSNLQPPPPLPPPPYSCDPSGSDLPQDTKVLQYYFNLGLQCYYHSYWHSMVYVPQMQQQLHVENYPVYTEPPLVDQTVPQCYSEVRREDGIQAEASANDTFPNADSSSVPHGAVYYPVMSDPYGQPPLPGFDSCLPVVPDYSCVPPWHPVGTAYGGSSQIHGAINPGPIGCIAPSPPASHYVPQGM
Summary of the method: (§1)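 HEK293T lysate, 495 µg per sample in Tris/CHAPS/IGEPAL buffer with protease inhibitors, was treated in triplicate with fragment at 200 µM or vehicle for 3 h and then with Biotin-Ahx-Ub-VS at 0.5 µM final for 1 h. Labelled DUBs were NeutrAvidin-enriched, digested with LysC and trypsin, and run by diaPASEF LC-MS/MS. Spectronaut label-free quantities were global-median-normalised, and values are average log2 fragment/vehicle ratios by unpaired t-test on proteins with ≥2 unique peptides.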

ATXN3 = ATXN3 (UniProt P54252)
ATXN3, sequence (P54252 whole entry): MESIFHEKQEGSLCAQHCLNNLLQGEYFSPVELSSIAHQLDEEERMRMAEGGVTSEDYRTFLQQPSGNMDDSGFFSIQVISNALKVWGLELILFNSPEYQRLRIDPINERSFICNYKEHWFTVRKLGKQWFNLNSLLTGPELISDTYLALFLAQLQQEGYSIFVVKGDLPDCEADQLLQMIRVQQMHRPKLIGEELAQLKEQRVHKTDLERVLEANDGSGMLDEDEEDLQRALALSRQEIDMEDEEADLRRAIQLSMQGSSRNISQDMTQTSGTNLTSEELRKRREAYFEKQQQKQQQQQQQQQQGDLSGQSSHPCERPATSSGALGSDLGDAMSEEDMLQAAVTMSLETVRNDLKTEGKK
Summary of the method: as §1

BAP1 = target: T2, BAP1 (UniProt Q92560)
T2 sequence (whole entry): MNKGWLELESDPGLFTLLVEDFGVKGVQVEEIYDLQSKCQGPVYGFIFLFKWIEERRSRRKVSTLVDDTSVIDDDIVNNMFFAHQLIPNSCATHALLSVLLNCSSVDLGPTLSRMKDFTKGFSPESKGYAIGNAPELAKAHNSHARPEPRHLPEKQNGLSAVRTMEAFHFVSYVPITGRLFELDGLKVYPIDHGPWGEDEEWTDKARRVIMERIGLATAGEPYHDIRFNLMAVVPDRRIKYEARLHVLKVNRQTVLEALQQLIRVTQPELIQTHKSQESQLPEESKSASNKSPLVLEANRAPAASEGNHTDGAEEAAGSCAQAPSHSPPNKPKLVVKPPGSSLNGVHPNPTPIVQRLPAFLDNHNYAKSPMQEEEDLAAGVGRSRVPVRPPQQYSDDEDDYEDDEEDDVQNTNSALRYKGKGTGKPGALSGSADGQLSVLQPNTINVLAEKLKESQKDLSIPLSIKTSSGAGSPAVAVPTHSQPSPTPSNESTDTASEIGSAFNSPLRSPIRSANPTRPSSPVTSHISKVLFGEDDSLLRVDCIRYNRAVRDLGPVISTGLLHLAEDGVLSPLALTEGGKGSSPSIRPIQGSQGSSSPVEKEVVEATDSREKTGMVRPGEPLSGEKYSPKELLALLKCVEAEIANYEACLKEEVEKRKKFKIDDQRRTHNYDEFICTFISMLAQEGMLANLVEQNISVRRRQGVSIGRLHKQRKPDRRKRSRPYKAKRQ
Summary of the method: as §1

EIF3F = EIF3F (UniProt O00303)
EIF3F, sequence (O00303 whole entry): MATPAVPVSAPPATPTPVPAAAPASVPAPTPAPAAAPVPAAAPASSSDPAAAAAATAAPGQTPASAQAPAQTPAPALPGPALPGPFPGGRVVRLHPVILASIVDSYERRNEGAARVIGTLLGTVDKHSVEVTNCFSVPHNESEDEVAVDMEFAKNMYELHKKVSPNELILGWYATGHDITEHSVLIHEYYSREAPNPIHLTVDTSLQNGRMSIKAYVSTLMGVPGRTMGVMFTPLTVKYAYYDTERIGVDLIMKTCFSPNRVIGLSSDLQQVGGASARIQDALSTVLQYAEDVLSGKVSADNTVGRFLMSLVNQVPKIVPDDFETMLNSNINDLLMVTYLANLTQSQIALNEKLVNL
Summary of the method: as §1

EIF3H = EIF3H (UniProt O15372)
EIF3H, sequence (O15372 whole entry): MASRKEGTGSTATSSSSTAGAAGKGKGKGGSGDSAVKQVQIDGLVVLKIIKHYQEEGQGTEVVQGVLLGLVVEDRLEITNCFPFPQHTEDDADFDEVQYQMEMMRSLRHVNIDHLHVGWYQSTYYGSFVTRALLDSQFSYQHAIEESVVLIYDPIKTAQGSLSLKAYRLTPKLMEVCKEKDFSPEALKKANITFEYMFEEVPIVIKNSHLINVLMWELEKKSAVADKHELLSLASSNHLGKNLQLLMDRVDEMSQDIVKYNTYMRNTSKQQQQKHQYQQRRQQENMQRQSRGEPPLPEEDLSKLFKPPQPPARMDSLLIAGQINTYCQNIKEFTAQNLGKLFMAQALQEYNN
Summary of the method: as §1

FAM105A = target: T3, FAM105A (UniProt Q9NUU6)
T3 sequence (whole entry): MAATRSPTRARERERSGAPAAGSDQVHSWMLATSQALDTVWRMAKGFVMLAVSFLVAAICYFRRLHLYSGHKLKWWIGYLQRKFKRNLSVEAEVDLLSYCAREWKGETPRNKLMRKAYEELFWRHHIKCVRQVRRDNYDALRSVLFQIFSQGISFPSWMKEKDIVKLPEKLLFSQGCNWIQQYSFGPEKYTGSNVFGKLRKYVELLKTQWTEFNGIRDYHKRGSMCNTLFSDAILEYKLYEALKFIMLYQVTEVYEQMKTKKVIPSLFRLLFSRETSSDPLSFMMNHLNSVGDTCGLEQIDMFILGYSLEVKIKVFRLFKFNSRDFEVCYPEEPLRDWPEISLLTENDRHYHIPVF
Summary of the method: as §1

OTUB1 = OTUB1 (UniProt Q96FW1)
OTUB1, sequence (Q96FW1 whole entry): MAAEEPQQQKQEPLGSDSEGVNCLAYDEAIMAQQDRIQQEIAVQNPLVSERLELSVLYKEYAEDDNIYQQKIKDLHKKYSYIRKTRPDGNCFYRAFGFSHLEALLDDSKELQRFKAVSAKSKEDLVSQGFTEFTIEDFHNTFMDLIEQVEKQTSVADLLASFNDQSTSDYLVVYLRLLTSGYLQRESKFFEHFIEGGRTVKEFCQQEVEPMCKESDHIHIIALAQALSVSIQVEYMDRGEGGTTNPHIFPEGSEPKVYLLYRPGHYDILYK
Summary of the method: as §1

OTUD4 = target: T4, OTUD4 (UniProt Q01804)
T4 sequence (whole entry): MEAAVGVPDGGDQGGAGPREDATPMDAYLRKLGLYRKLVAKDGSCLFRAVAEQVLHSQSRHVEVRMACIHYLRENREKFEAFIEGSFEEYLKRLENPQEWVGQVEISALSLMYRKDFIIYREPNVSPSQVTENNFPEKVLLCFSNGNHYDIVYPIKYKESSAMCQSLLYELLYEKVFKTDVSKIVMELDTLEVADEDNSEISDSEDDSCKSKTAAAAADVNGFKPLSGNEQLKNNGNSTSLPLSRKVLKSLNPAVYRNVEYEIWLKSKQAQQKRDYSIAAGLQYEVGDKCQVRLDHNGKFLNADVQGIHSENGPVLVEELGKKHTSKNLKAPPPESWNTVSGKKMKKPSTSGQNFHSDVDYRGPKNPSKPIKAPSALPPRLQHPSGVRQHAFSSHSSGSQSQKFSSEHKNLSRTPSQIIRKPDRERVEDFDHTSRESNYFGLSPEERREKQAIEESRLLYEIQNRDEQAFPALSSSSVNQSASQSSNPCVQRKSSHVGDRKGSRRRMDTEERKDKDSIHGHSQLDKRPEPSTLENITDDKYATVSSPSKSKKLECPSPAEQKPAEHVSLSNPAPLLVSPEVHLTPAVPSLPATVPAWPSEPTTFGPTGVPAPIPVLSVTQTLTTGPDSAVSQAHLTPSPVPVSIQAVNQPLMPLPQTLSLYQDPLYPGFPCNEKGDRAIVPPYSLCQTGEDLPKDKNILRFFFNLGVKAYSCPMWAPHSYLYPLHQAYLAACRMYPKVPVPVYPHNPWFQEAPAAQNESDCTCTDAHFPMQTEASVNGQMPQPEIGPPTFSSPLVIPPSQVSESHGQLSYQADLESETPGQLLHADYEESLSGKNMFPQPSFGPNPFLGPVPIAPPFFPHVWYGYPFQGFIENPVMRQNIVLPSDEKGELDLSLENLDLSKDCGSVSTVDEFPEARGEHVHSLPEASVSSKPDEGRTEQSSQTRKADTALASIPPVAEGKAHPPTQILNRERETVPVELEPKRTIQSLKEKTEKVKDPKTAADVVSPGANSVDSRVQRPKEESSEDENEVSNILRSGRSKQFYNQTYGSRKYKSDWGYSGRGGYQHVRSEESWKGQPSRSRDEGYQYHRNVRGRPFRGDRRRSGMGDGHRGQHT
Summary of the method: as §1

OTUD5 = target: T5, OTUD5 (UniProt Q96G74)
T5 sequence (whole entry): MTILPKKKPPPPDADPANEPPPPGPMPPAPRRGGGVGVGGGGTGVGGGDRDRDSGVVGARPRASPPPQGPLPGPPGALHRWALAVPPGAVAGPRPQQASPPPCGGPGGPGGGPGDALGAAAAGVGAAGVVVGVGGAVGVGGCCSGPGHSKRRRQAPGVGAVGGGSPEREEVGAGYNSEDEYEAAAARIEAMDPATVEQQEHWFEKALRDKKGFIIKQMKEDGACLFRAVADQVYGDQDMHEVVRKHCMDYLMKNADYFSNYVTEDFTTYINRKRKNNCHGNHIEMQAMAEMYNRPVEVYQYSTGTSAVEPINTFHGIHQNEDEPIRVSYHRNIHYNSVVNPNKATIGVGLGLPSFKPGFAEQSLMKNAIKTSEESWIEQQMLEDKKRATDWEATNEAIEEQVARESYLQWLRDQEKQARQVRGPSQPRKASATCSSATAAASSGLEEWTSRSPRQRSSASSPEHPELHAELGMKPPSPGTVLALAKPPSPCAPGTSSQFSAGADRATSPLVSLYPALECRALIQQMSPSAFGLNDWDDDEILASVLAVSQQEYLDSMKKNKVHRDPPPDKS
Summary of the method: as §1

Row | SMILES | log2 ratio of Biotin-Ahx-Ub-VS probe labelling (ALG13) | log2 ratio of Biotin-Ahx-Ub-VS probe labelling (ATXN3) | log2 ratio of Biotin-Ahx-Ub-VS probe labelling (BAP1) | log2 ratio of Biotin-Ahx-Ub-VS probe labelling (EIF3F) | log2 ratio of Biotin-Ahx-Ub-VS probe labelling (EIF3H) | log2 ratio of Biotin-Ahx-Ub-VS probe labelling (FAM105A) | log2 ratio of Biotin-Ahx-Ub-VS probe labelling (OTUB1) | log2 ratio of Biotin-Ahx-Ub-VS probe labelling (OTUD4) | log2 ratio of Biotin-Ahx-Ub-VS probe labelling (OTUD5)
1 | O=C(CCl)NCC(=O)N1CCCC1 | 0.0112 | -0.179 | -0.409 | -0.198 | 0.0708 | -0.573 | -0.202 | -0.278 | -0.231
2 | O=C(CCl)N(C1CCCC1)C1CCS(=O)(=O)C1 (centres undefined) | 0.338 | -0.109 | -0.0673 | -0.335 | 0.00604 | 0.169 | -0.343 | 0.0168 | -0.379
3 | Cl.Cn1cnc2cc(CNC(=O)CCl)ccc21 | 0.056 | -0.239 | -2.15 (active) | -0.304 | 0.311 | -0.318 | 0.0608 | -0.0323 | -0.121
4 | CN(C)C(=O)c1ccc(NC(=O)CCl)cc1 | -0.115 | -0.241 | -3.59 (active) | 0.168 | 0.142 | 0.105 | 0.31 | -0.109 | -0.508
5 | CC(C)n1nccc1NC(=O)CCl | -0.568 | -0.233 | -4.23 (active) | -0.0764 | 0.237 | 0.00922 | -0.27 | -0.438 | -0.522
6 | O=C(CCl)N1CCC[C@@H]1c1ccon1 | 0.188 | -1.28 (active) | -2.4 (active) | -0.585 | 0.193 | 0.198 | -0.236 | -0.381 | -0.427
7 | O=C(CCl)N1CCCN(C(=O)c2ccc(Cl)cc2)CC1 | -0.303 | -0.712 | -0.719 | -0.31 | 0.393 | 0.113 | -0.428 | -0.424 | -0.688
8 | CC(=O)C1CCCCN1C(=O)CCl (centres undefined) | 0.0431 | 0.025 | -0.0781 | -0.0667 | 0.304 | 0.264 | 0.0807 | 0.0774 | -0.219
9 | O=C(CCl)NC1CCS(=O)(=O)c2ccccc21 (centres undefined) | -0.299 | -0.496 | -2.77 (active) | -0.00472 | -0.0327 | -0.0548 | 0.0659 | -1.76 (active) | -0.271
10 | Cl.O=C(CCl)NCCN1CCc2ccccc21 | -0.000809 | -0.887 | -1.61 (active) | -0.106 | 0.469 | 0.43 | 0.169 | -0.775 | -0.79
11 | CC(NC(=O)CCl)c1cc2n(n1)CCCC2.Cl (centres undefined) | 0.164 | 0.242 | -1.36 (active) | -0.359 | 0.193 | -0.0943 | 0.0152 | 0.133 | -0.0818
12 | Cc1nc(CN2CCCN(C(=O)CCl)CC2)no1.Cl | -0.458 | 0.224 | 0.234 | -0.233 | 0.122 | -0.14 | 0.0104 | 0.243 | -0.0201
13 | O=C(CCl)Nc1ccc2c(c1)OC(F)(F)O2 | 0.0874 | -0.411 | -1.92 (active) | -0.0462 | 0.0852 | -0.278 | 0.13 | -0.422 | -0.515
14 | CC(NC(=O)CCl)c1noc(Cc2ccccc2)n1 (centres undefined) | 0.107 | -0.275 | -2.73 (active) | -0.25 | -0.398 | -0.027 | 0.0412 | -0.692 | -0.271
15 | C[C@@H](NC(=O)CCl)c1cccc(C#N)c1 | 0.118 | -0.463 | -2.8 (active) | -0.345 | 0.144 | 0.148 | -0.229 | -0.372 | -0.284
16 | Cc1ccc2nnc(CNC(=O)CCl)n2c1 | 0.205 | -0.0879 | -1.05 (active) | -0.17 | 0.00833 | 0.283 | 0.0976 | 0.0524 | 0.0162
